Sampled rows, rich in hits. Any-hit rate of the full collection: about 19%.
MARV entry inh – inhibitors of Marburg virus binding or cell entry; Marburg virus pseudotyped entry inhibition, cell reporter; Potency, µM (series often up to 37.8 µM), for inactives: at the top dose activity change, negative = inhibition, usual class: inhibitors; 300,000 compounds, 1.8% hits; AID 540276; calls by dose curve; tested in HEK293 cells; also: potency is read from the fitted curve at half-maximal effect; % is scaled to controls: 0 for no effect and ±100 for the full control effect
Pf growth 96h – inhibits malaria parasite growth, 96 h | P. falciparum luciferase reporter growth, 96 h | Potency, µM (highest dose often 28.7 µM), for the others: at the top dose activity change, negative = inhibition, actives largely listed as inhibitors | 320,000 compounds, 6.9% hits | AID 504834; also: potency is read from the fitted curve at half-maximal effect; % is scaled to controls: 0 for no effect and ±100 for the full control effect
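P. falciparum expressing integrated firefly luciferase grown in erythrocytes (2% hematocrit, 0.05% parasitemia final) with compounds for 96 hours at 37 C, 5% CO2. Growth inhibition read as loss of luminescence after adding luciferase detection reagent.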
LASV entry inh – Lassa virus entry inhibition | AID 540256 | 300,000 compounds, 1.2% hits | Potency, µM (titrated, usually from 37.9 µM), for inactives: top-dose activity change, negative = inhibition, usual class: inhibitors | Lassa virus pseudotype entry inhibition, cell reporter; calls by dose curve; tested in HEK293 cells; also: potency is read from the fitted curve at half-maximal effect; % is scaled to controls: 0 for no effect and ±100 for the full control effect; nearly all actives have a fitted effect of over 50% in size
Pf growth 48h – inhibits P. falciparum growth in the first generation, 48 h; P. falciparum luciferase growth in erythrocytes, 48 h; Potency, µM (top dose mostly 28.7 µM), without a hit: at the highest dose activity change, negative = inhibition, actives largely listed as inhibitors; 310,000 compounds, 5.9% hits; AID 504832; also: potency is read from the fitted curve at half-maximal effect; % is scaled to controls: 0 for no effect and ±100 for the full control effect
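Luciferase-expressing parasites in RBCs, 2% Hct / 0.1% parasitemia final; RPMI 1640 + 0.5% Albumax; 37 C, 5% CO2, one generation; luminescence read-out, lower signal = inhibition.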
Shiga inhibitor – Shiga toxin inhibition; AID 2315; Vero cells, Shiga toxin protein synthesis inhibition reporter; 290,000 compounds, 9.2% hits; inhibition, % at 38.7 µM; in the data active = inhibition mostly above about 28%, no sharp cut-off; inactive = mostly below about 43%; also: 0% is about no effect
CHX counter – counter-screen hit for Shiga toxin inhibitors, cycloheximide; cell reporter, cycloheximide protein synthesis inhibition counterscreen; max response, %; 300,000 compounds, 12% hits; in the data active = max response mostly above about 13%, no sharp cut-off; inactive = mostly below about 14%; also: read at 38.3 µM for the half of the compounds with a filed dose; 0% is about no effect
An asterisk follows results filed as active; ? = inconclusive; / = no result shown; + = active, no number; [ ] = remark or other dose. Unless noted, calls follow the shape of the dose curve; as a rule, active = well fitted inhibition curve with a large enough effect; inconclusive = small, poorly fitted or top-dose-only effect, or another doubt; inactive = no such curve, though single readings can be large or run the other way.

SMILES | MARV entry inh | Pf growth 96h | LASV entry inh | Pf growth 48h | Shiga inhibitor | CHX counter
CCCN1CCC(=O)N(CCOc2ccccc2)CC1 | / | 42.3% | / | 56.7% | 3.9 | 3.2
O=C(CSc1cnc2ccccc2n1)c1ccc(F)cc1 | ? | 352.1% | 5.8µM* | 317.3% | 64.7* | 60.3*
COC(=O)c1sc(=S)n(-c2ccccc2OC)c1N | 0.3% | ? | -8.8% | 33.8% | -5.1 | 5.6
CS(=O)(=O)N1CCN(c2cnn(-c3ccccc3)c(=O)c2Cl)CC1 | -0.3% | 40.1% | 12.5% | -1.4% | 3.3 | -4.9
COC(=O)c1c(-c2c(Cl)cccc2Cl)noc1NC(=O)NN1CCCCC1 | ? | 0.262µM* | ? | 0.329µM* | -7.8 | -2.3
NCCNC[C@@H]1COC2(CCCCCCCCCCC2)O1 | ? | 7.38µM* | ? | 8.28µM* | 7.7 | 0.1
COc1ccc(-c2cc(C(=O)NN)[nH]n2)cc1 | -30.5% | 31.7% | 23.0% | 64.6% | + | 22.1*
Cc1ccc(C2C(C#N)=C(N)Oc3n[nH]c(C)c32)cc1 (configuration not stated) | ? | / | 5.4% | 3.6% | -7.5 | -3.6
C=C1C(=O)O[C@H]2C[C@@H](C)[C@@H]3C=CC(=O)[C@@]3(C)C[C@H]12 | / | 8.28µM* | / | 5.22µM* | 46.7* | 40.2*
O=C(CN1CCN(c2cccc(C(F)(F)F)c2)CC1)N(C1CCCC1)C1CCS(=O)(=O)C1 (configuration not stated) | -7.7% | 8.28µM* | -18.5% | 14.7µM* | / | /
COC(=O)C1=C(C)OC(N)=C(C#N)C1c1ccc(OC)c(CSc2ccccn2)c1 (configuration not stated) | -10.7% | 36.1% | -12.2% | ? | 2.1 | -2.3
C=CCn1c(O)c(C(C)=NCCC(c2ccccc2)c2ccccc2)c(=O)[nH]c1=O | ? | 11.7µM* | ? | -12.8% | -12.6 | -2.1
Cc1cc(Cl)ccc1OCCCC(=O)N1CCCCC1 | -18.6%[46.1 µM] | ? | 8.3% | / | 37.2 | 34.8*
CCC(C)c1ccccc1NC(=O)COC(=O)c1ccc(C)c(NC(=O)c2ccco2)c1 (configuration not stated) | -13.3% | / | ? | ? | 21.6 | 1.2
COc1cc(SC)ccc1C(=O)Nc1ccon1 | 11.9% | ? | ? | 108.8% | 60.0* | 33.7*
C=CCOc1ccc2c(OC)c3ccoc3nc2c1OC | 28.1% | ? | 10.7% | 16.3% | 39.1* | 25.8*
O=C(NC(=S)Nc1ccc(Cc2ccncc2)cc1)c1ccccc1Cl | ? | 133.6% | 0.7% | -13.9% | -7.4 | -0.2
Cc1cc(C)nc(SCC(=O)c2ccc([N+](=O)[O-])cc2)n1 | 2.4%[46.1 µM] | 0.1% | -17.3% | 0.8% | 7.9 | 1.4
CC1=C(C(=O)Nc2ccccc2)C(c2ccncc2)C(C#N)=C(SCC(=O)NC2CC2)N1 (configuration not stated) | 5.9% | ? | 7.4% | -14.4% | 8.4 | -1.5
CC(=O)N1CCN(c2ccc(NC(=O)c3ccc4c(c3)OCCO4)cc2)CC1 | 20.2% | 0.5% | 18.3% | / | 19.5 | 15.9
Cc1cc(NC(=O)c2cc(-c3ccc(Br)cc3)on2)no1 | -1.4%[46.1 µM] | -19.6% | 0.1%[46.1 µM] | 6.5% | -3.1 | -3.1
Cc1ccc(Oc2nc3ccccn3c(=O)c2/C=C(\C#N)C(=O)NC2CCS(=O)(=O)C2)c(C)c1 (configuration not stated) | / | 10.4µM* | / | ? | 4.2 | -2.5
O=C(COc1ccc2ccc(=O)oc2c1)Nc1cccc(S(=O)(=O)N2CCCCC2)c1 | -7.2% | 4.65µM* | 5.5% | 11.7µM* | / | /
Cn1nnnc1SCCCNCc1cc(Cl)ccc1OCc1ccccc1F | ? | / | -19.7%[46.1 µM] | / | / | /
O=C(C1=C[C@H](c2ccc(Br)cc2)C[C@H](OCc2ccc(CO)cc2)O1)N1CCOCC1 | / | 9.9% | / | 5.9% | -1.8 | 1.6
SMILES | MARV entry inh | Pf growth 96h | LASV entry inh | Pf growth 48h | Shiga inhibitor | CHX counter
Cc1nc(NC(=O)/C=C/c2ccc(F)cc2)sc1C(=O)N(C)C | 6.7% | 13.4% | 22.8% | 22.0% | -3.1 | 8.2
O=C(c1ccccc1)c1ccc2ccccc2n1 | 4.7% | 23.1% | ? | / | 73.6 | 38.9*
COc1ccc(CCNC(=O)CCS(=O)(=O)c2ccc3c(c2)oc(=O)n3C)cc1OC | 1.9%[46.1 µM] | 4.15µM* | ? | ? | -5.2 | -2.5
CC(C(=O)N1c2ccccc2Sc2ccccc21)n1nnc(-c2cccs2)n1 (configuration not stated) | 15.3% | / | 8.6% | ? | 6.7 | 29.4
CCN(C(=O)COC(=O)C12CC3CC(CC(NC(C)=O)(C3)C1)C2)C1CCCCC1 | -18.8% | 10.8% | -13.5% | 2.8% | / | /
COC(=O)C(CCSC)NC(=O)c1cn(-c2ccc(OC)cc2)c(=O)c2ccccc12 (configuration not stated) | / | ? | / | ? | -4.0 | 1.5
COc1ccc(N=C(N(C)C)P(=O)(N(C)C)N(C)C)cc1 | ? | / | -1.0%[46.1 µM] | ? | 2.1 | 10.3
O=C(NN1CCOCC1)NC12CC3CC(CC(C3)C1)C2 | -6.6% | ? | ? | ? | 11.3 | 0.3
CCc1cc(C(=O)Nc2cc(S(=O)(=O)N(CC)CC)ccc2N2CCOCC2)sc1C | ? | 9.28µM* | ? | ? | / | /
CN(C)S(=O)(=O)Oc1ccsc1C(=O)Nc1ccccc1Cl | -12.1% | 5.6% | -8.5% | ? | 14.0 | -2.3
Cn1c(NC(=O)c2ccc(F)cc2)nc2ccccc21 | / | -8.4% | / | 21.7% | 39.9* | 30.7*
CCC(C)c1ccc(O)c(N)c1 (configuration not stated) | ? | ? | 19.3% | ? | 20.3 | -0.9
Nc1nnc(Cc2ccc(Cl)cc2Cl)s1 | 2.3% | 28.6% | 23.8% | -16.6% | -11.9 | 1.5
Cc1ccc(-n2c(N)c(C(N)=O)sc2=S)c(C)c1 | 17.2% | 14.7µM* | -9.4% | 11.9% | -25.0 | -1.8
Cc1ccc(C)c(-n2c(N)c(C(N)=O)sc2=S)c1 | ? | 15.7% | -8.1% | 0.0% | 16.5 | -1.4
CC(=O)N1CCN(c2ccc(NC(=O)c3ccc4c(c3)OCCO4)cc2Cl)CC1 | ? | 18.1% | ? | 20.1% | 51.8 | 27.8*
CC(=O)c1cccc(NS(=O)(=O)c2ccc3c(c2)oc(=O)n3C)c1 | -19.3% | -8.0% | -6.1% | -10.1% | 6.7 | 7.0
NS(=O)(=O)c1ccc(NC(=S)NC(=O)C2CCCC2)cc1 | 25.5%[46.1 µM] | 1.85µM* | ? | -12.8% | -1.7 | 8.8
O=C(CSc1nnc(-c2cccc(F)c2)o1)N1CCCC1 | ? | 89.4% | ? | 79.8% | 35.6 | 23.2*
COc1ccc(-c2cc3nc(C)cc(C)n3n2)cc1 | ? | 268.2% | ? | / | 47.6* | 34.7*
COc1cc(SC)ccc1C(=O)NC(C)C | ? | 3.5% | -11.7% | 2.0% | 23.0 | 4.1
Cc1ccc(NC(=O)Nc2nnc(Cc3ccc([N+](=O)[O-])cc3)s2)cc1C | 0.1% | ? | 0.6% | ? | 30.7 | 18.4*
NS(=O)(=O)c1ccc(N2N=C(c3ccccc3)CC2c2ccccc2)cc1 (configuration not stated) | ? | 9.28µM* | ? | -24.0% | -11.3 | -6.6
CS(=O)(=O)Nc1ccc(C(=O)NCc2ccccn2)cc1 | 18.1% | 28.9% | 1.7% | 3.5% | 1.2 | -2.5
COc1ccc(OCc2cnc(Cl)s2)cc1 | 29.6% | 6.6% | 10.5% | 55.5% | 60.0* | 29.3*
N/C(=N\OC(=O)CCC1CCCCC1)c1cccc([N+](=O)[O-])c1 | -1.5% | 0.0% | 12.6% | 36.3% | 3.8 | 2.5
COc1cccc(-c2nnc(SCC(=O)N3CCCC3=O)n2-c2ccccc2)c1 | 3.1% | / | 16.2% | 27.6% | -3.4 | 11.8
